Source: PubChem BioAssay
An excerpt weighted towards active compounds, which were near 9.2% of everything screened.
FLuc modulator: qHTS profiling assay for firefly luciferase inhibitor/activator using purifed enzyme and Km concentrations of substrates (counterscreen for miR-21 project). Potency, µM (highest dose often 57.5 µM), actives largely listed as inhibitors. AID 588342, 2011. 360,000 compounds, 6.9% hits. purified FLuc, Km substrates, luminescence inhibition; note: nearly all actives have a fitted effect of over 55% in size
Target sequence (P08659 whole entry, looked up): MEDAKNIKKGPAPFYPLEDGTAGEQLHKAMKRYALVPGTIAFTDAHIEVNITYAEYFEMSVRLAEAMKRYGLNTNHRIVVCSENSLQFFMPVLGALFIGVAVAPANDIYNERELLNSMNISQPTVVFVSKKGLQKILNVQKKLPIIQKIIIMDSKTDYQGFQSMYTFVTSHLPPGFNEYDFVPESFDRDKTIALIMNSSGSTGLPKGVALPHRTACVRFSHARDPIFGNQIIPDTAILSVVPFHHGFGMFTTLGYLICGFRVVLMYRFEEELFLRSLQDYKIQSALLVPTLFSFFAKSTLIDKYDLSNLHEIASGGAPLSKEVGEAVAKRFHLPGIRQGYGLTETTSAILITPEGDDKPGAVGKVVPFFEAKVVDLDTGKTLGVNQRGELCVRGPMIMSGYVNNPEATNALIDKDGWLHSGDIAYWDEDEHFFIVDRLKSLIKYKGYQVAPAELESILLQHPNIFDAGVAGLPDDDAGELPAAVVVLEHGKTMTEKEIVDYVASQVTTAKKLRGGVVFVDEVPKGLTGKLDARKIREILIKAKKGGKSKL
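Purified P. pyralis luciferase (10nM final) with 10uM D-luciferin and 10uM ATP (Km levels) in 50mM Tris acetate pH 7.5, 10mM Mg acetate, 0.01% Tween-20, 0.05% BSA; qHTS 6-point titration, ~60 µM downward; luminescence read.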
SMN2 splice enh: qHTS Assay for Enhancers of SMN2 Splice Variant Expression; HEK293 SMN2-luciferase splicing reporter, luminescence, 30-36 h; 210,000 compounds, 2.8% hits; Potency, µM (top dose mostly 46.1 µM), usual class: activators; note: nearly all actives have a fitted effect of over 55% in size
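HEK293 cells carry an SMN2 […]–luciferase reporter in which exon 7 inclusion puts luciferase in frame. Cells were plated 10-12 h before compound addition, then incubated 30-36 h at 37C. ONE-Glo luminescence was read; sodium butyrate at 4.5 mM final served as control.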
NPC1 prom act: qHTS Assay for NPC1 Promoter Activators; Huh7 NPC1 promoter luciferase reporter, 24 h; Potency, µM (titrated, usually from 9.22 µM), most hits filed as activators; 320,000 compounds, 2.4% hits; note: nearly all actives have a fitted effect of over 60% in size
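Readout is luciferase luminescence, reflecting NPC1 promoter activation in stably transfected Huh7 cells after 24 h compound exposure at 37 °C in reduced-serum medium with 10% FBS.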
ELG1 genotoxic: qHTS screen for small molecules that induce genotoxicity in human embryonic kidney (HEK293T) cells expressing luciferase-tagged ELG1; HEK293T ELG1-luciferase reporter, luminescence, 16 h; Potency, µM (highest dose often 46 µM), actives largely listed as activators; 330,000 compounds, 1.3% hits; AID 504466, 2011; note: nearly all actives have a fitted effect of over 60% in size
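Genotoxic stress is detected as increased luminescence from luciferase-tagged ELG1 in HEK293T cells, measured with ONE-Glo after a 16 hr treatment at 37 °C.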
Rab9 promoter act: qHTS Assay for Rab9 Promoter Activators; Potency, µM (series often up to 9.22 µM), usual class: activators; Huh7 Rab9 promoter-luciferase reporter, luminescence, 24 h; 320,000 compounds, 2.8% hits; note: nearly all actives have a fitted effect of over 60% in size
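Cells were plated at 1500 per well in reduced-serum medium with 10% FBS and left 2 h. Compound in DMSO was then added for 24 h at 37 °C. Reporter signal was read by luminescence after 10 min with luciferase detection reagent.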
ELG1 repair inh: qHTS screen for small molecules that inhibit ELG1-dependent DNA repair in human embryonic kidney (HEK293T) cells expressing luciferase-tagged ELG1; HEK293T ELG1-luciferase reporter, luminescence, 16 h; DNA damage induced by 5-fluorouridine; Potency, µM (highest dose often 46.1 µM), most hits filed as inhibitors; 330,000 compounds, 2.3% hits; AID 504467, 2011; note: nearly all actives have a fitted effect of over 55% in size
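Cells (2,000 per well) received 5-fluorouridine plus test compound or DMSO and were incubated 16 hr at 37 °C, 5% CO2. Luciferase activity was read by luminescence 30 min after ONE-Glo addition; signal suppression marked inhibition of damage-induced ELG1 function.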
Numbers stand for hits; – = inactive; ? = inconclusive; · = no result given; [ ] = dose if it differs, or a comment. Calls come from the whole dose curve; as a rule, active = well fitted curve in the direction sought with a large enough effect; inconclusive = small, poorly fitted or top-dose-only effect, or another doubt; inactive = no such curve, though single readings can be large; an effect the other way counts as inactive or inconclusive.

SMILES	FLuc modulator	SMN2 splice enh	NPC1 prom act	ELG1 genotoxic	Rab9 promoter act	ELG1 repair inh
O=C(Nc1ccnn1C1CCN(Cc2ccn[nH]2)CC1)c1ccccc1	–	·	–	–	–	–
Cc1ccc(C(CC(=O)Nc2ccc(C)cc2C)N2Cc3ccccc3C2=O)cc1 (stereo unspecified)	–	·	·	·	·	·
Cc1ccccc1OCC(=O)Nc1cccc(S(=O)(=O)NC2=NCCC2)c1	2.13µM	·	–	–	–	?
COc1cc(OC)cc(-c2c(C#Cc3ccsc3)c3cc(-c4ccc5c(c4)OCCO5)ccc3n2C)c1	–	·	–	–	–	–
C/C=C/c1ccc(OCC(=O)O)c(OC)c1	–	·	–	–	–	–
COc1ccc(OC)c(NC(=O)CSc2nnc(-c3ccco3)n2-c2ccccc2)c1	–	–	–	–	–	10µM
CCc1ccc2nc(Nc3nc(COC)cc(=O)[nH]3)nc(C)c2c1	–	–	–	–	–	–
O=C(Nn1c(-c2ccc(F)cc2)nc2ccccc2c1=O)C1CCCCC1	–	–	–	–	–	?
COc1ccc(-n2nc(C(=O)NCC(=O)N3CCN(c4cccc(Cl)c4)CC3)c3ccccc3c2=O)c(OC)c1	7.57µM	·	–	–	–	–
Nc1ccc(Cl)c(-c2nc3ncccc3o2)c1	?	?	–	–	–	?
O=c1cc(O)c2c(=O)n(-c3ccccc3)c3c(c2o1)CCCCC3	–	–	–	–	–	–
CCOC(=O)C1(C)C=C(Nc2ccc(C(=O)O)cc2)C(=O)N1c1ccc(C(=O)O)cc1 (stereo unspecified)	–	–	·	·	·	·
c1ccc(-c2cncn2-c2ccccc2)cc1	?	·	–	–	–	–
CN1C(=O)S/C(=C/c2cccnc2)C1=O	–	–	–	–	–	–
Clc1ccc(-n2ncc3c(N4CCCCCC4)ncnc32)cc1	0.19µM	–	–	0.146µM	–	?
Cn1c(-c2ccc3ccccc3n2)[n+](C)c2ccccc21	21µM	·	–	–	–	?
CC(C)c1ccc(/C=c2\sc3nc(-c4ccncc4)nn3c2=O)cc1	2.4µM	–	–	–	–	?
CCn1c(SCC(=O)c2ccc(O)c(O)c2)nnc1-c1ccccc1OC	–	–	–	–	–	–
O=C(O)CCSc1nc2ccccc2s1	21µM	–	–	–	–	–
CCCOc1ccc(C2=NNC(c3cccs3)=Nc3ccc(OC)cc32)cc1	?	–	–	–	–	16.4µM
O=S(=O)(c1ccc(Br)s1)N1CCN(CCOc2ccccc2)CC1	–	·	–	–	–	?
CCOC(=O)N1CCN(CC(=O)N2CCC(C(N)=O)CC2)CC1	–	–	–	–	–	–
COc1ccc(C(=O)c2c(O)cc(-c3ccc(OC)cc3)oc2=O)cc1	17µM	–	–	–	–	?
CCOc1cc(-c2c(C#N)c(N)nc3c2CCc2ccccc2-3)ccc1O	–	13µM	–	–	–	–
Cc1ccc(CSC2=Nc3ccccc3C3=NC(=O)CN23)cc1	–	?	–	–	–	–
Cn1c(/C=C/c2cccc(Br)c2)nc2ccccc2c1=O	15.1µM	·	–	–	–[1.84 µM]	–
COc1cccc(-c2nc(-c3ccccn3)no2)c1	0.34µM	–	?	–	0.11µM	?
O=c1sc2ccccc2n1COc1ccc(Cl)cc1	19µM	–	–	?	?	?
